Results taken from PubChem BioAssay (NCI).
Compounds without any hit were thinned out: in the full panel of roughly 83,000, 20% have a hit.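 Negative percent growth values reflect cell death: -40 means 40% of the cells present at the start died, and -100 means all died.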 The source made the active and inactive calls. Rule for the calls: active = growth percent below 10; inactive = the rest.

Experiments:
Test in all cases: NCI-60 one-dose screen, 48 h (100 = growth as untreated, 0 = no growth, -100 = all killed)
[1] = system: SK-MEL-2 melanoma; settings: 10 µM unless noted
[2] = system: SN12C renal; settings: 10 µM unless noted
[3] = system: UO-31 renal; settings: 10 µM unless noted
[4] = system: TK-10 renal; settings: 10 µM unless noted
[5] = system: ACHN renal; settings: 10 µM unless noted
[6] = system: CAKI-1 renal; settings: 10 µM unless noted
[7] = system: A498 renal; settings: 10 µM
[8] = system: HL-60(TB) leukemia; settings: 10 µM unless noted
[9] = system: CCRF-CEM leukemia; settings: 10 µM unless noted
[10] = system: MOLT-4 leukemia; settings: 10 µM unless noted
[11] = system: SR leukemia; settings: 10 µM unless noted
[12] = system: RPMI-8226 leukemia; settings: 10 µM unless noted
[13] = system: OVCAR-8 ovarian; settings: 10 µM unless noted
[14] = system: OVCAR-5 ovarian; settings: 10 µM unless noted
[15] = system: OVCAR-4 ovarian; settings: 10 µM unless noted
[16] = system: IGROV1 ovarian; settings: 10 µM unless noted
[17] = system: OVCAR-3 ovarian; settings: 10 µM unless noted
[18] = system: HS 578T breast; settings: 10 µM unless noted
[19] = system: SK-OV-3 ovarian; settings: 10 µM unless noted

Measured: growth

Cc1c(O)c(CN(CCCl)CCCl)cc(CN(CCCl)CCCl)c1O
inactive: [1] 110% | [2] 72.9% | [3] 70.3% | [4] 100% | [5] 42.5% | [6] 17.6% | [7] 92.4% | [8] 47.1% | [9] 41.8% | [10] 75.2% | [12] 86.8% | [13] 90.4% | [14] 97.9% | [15] 83.9% | [16] 87.4% | [17] 101% | [18] 86.3%
active: [11] 4.03%

c1cnc2[nH]cc(-c3csc(-c4cn(CCCCN5CCOCC5)c5ccccc45)n3)c2c1
active: [8] -58.2% | [11] -20.1%
inactive: [1] 87.8% | [2] 67% | [3] 25.4% | [4] 64.4% | [5] 32.4% | [6] 44.3% | [7] 56.8% | [9] 10.1% | [10] 13.1% | [13] 60.6% | [14] 72.5% | [15] 74.8% | [19] 81.1% | [16] 34.9% | [17] 59.8% | [18] 54.9%

O=C1CN=C(c2ccc(Cl)cc2)c2sccc2N1
inactive: [1] 107% | [2] 96.2% | [3] 84.6% | [4] 99.7% | [5] 104% | [6] 97.9% | [7] 102% | [8] 98.3% | [9] 97.4% | [10] 95.6% | [11] 87.1% | [12] 97.7% | [13] 101% | [14] 104% | [15] 102% | [19] 113% | [16] 108% | [17] 109% | [18] 99.6%

CCCCCCCCCCCCCC[P+](CCCCCC)(CCCCCC)CCCCCC
active: [1] -3.57% | [2] -79.1% | [3] -36.6% | [4] -43.3% | [5] -26% | [6] 4.01% | [7] -48.3% | [13] -79.9% | [14] -7.29% | [15] -91.8% | [19] -3.34% | [17] -100% | [18] -35.8%
inactive: [8] 43.1% | [9] 26.5% | [10] 51.6% | [11] 62.4% | [12] 59.4%

N#C[Se]Cc1cc(-c2ccccc2)n(-c2ccc(S(N)(=O)=O)cc2)n1
active: [1] -35.9% | [2] 6.49% | [3] -25.6% | [4] -29.7% | [5] 1.16% | [6] 0.316% | [7] -61.4% | [8] -44.5% | [9] -16.4% | [10] -28.4% | [11] -32.5% | [12] -33.5% | [13] 6.01% | [14] -42.6% | [15] 2.52% | [19] -42.6% | [16] -35.6% | [17] -80.6% | [18] -17.6%

COc1ccc(/C=C\c2cc(OC)c(OC)c(OC)c2)c(NS(=O)(=O)c2ccc(Cl)cc2)c1O
inactive: [2] 22.1% | [3] 33.7% | [4] 25.1% | [5] 25.9% | [6] 28.1% | [10] 10.1% | [14] 49.2% | [15] 33.1% | [19] 21.9% | [16] 30.1% | [18] 10.9%
active: [1] 0.0535% | [7] -13% | [8] -38.8% | [9] 7.81% | [11] 7.33% | [13] 2.97% | [17] -31.1%

C[C@]12CCc3sc(NCCc4ccccc4)nc3C1=CC[C@@H]1[C@@H]2CC[C@]2(C)C(=O)CC[C@@H]12
inactive: [1] 92.1% | [2] 68.5% | [3] 50.4% | [4] 91.3% | [5] 73.8% | [6] 73.5% | [7] 86.9% | [13] 72.1% | [14] 100% | [15] 74.2% | [19] 112% | [16] 88% | [18] 75.5%
active: [8] 1.45% | [9] 8.44% | [10] 4.71% | [11] 0.916% | [12] -5.28% | [17] 6.41%

COc1ccc(C2=CC(c3ccc(OC)c(OC)c3)c3c(c4ccccc4oc3=O)O2)cc1OC (configuration not stated)
inactive: [2] 58.7% | [3] 21.8% | [4] 42% | [5] 52.7% | [10] 11.9% | [13] 36.2% | [14] 60.2% | [15] 42.8% | [19] 25.6%
active: [1] 8.03% | [6] 7.77% | [7] -3.43% | [8] -59.9% | [9] -6.1% | [12] -48.5% | [17] -16.3% | [18] -5.68%

ClCCN(CCCl)c1ccc(OCc2ccccc2)cc1
inactive: [1] 114% | [2] 30.8% | [3] 38.6% | [4] 96.3% | [5] 17.7% | [6] 11.4% | [7] 68.9% | [8] 10.6% | [9] 14.4% | [10] 11.7% | [12] 64.8% | [13] 55.8% | [14] 89% | [15] 78.7% | [16] 76.7% | [17] 78% | [18] 96.6%
active: [11] -8.12%

CC(C)CCC1(CCCl)C(=O)NC(=O)NC1=O
inactive: [1] 104% | [2] 95.6% | [3] 91% | [4] 100% | [5] 102% | [6] 94.6% | [7] 89.4% | [8] 108% | [9] 95.3% | [10] 112% | [11] 102% | [12] 103% | [13] 101% | [14] 101% | [15] 99.4% | [19] 102% | [16] 108% | [17] 116% | [18] 106%

Cc1cc(N(CCCl)CCCl)ccc1/C=N\NC(=O)c1ccncc1
inactive: [1] 120% | [2] 64.5% | [3] 82.5% | [4] 93.1% | [5] 73.9% | [6] 33.2% | [8] 53.4% | [9] 68.2% | [10] 58.8% | [11] 47.9% | [12] 90.6% | [13] 61.9% | [14] 54.5% | [15] 89.1% | [19] 95.4% | [16] 87% | [17] 90.8% | [18] 109%
active: [7] -94.9%

COC(=O)C1OC(Oc2ccc(N(CCCl)CCCl)cc2)C(OC(C)=O)C(OC(C)=O)C1OC(C)=O (configuration not stated)
active: [6] 3.7% | [11] 4.19%
inactive: [1] 109% | [2] 62.4% | [3] 73.1% | [4] 92.5% | [5] 27.4% | [7] 104% | [8] 40.1% | [9] 37.2% | [10] 37.3% | [12] 96.6% | [13] 84.8% | [14] 90.4% | [15] 87.7% | [19] 96.7% | [17] 94.2% | [18] 102%

O=C1C2CCC1C(N1CCCC1)CC2 (configuration not stated)
inactive: [1] 103% | [2] 100% | [3] 87.5% | [4] 97.8% | [5] 102% | [6] 97.7% | [7] 92.2% | [8] 97.2% | [9] 94.3% | [10] 98% | [11] 100% | [12] 98.7% | [13] 96.3% | [14] 101% | [15] 106% | [19] 106% | [16] 96% | [17] 106% | [18] 102%

O=C(Nc1ccc(Br)cc1)c1cc(Br)cc(Br)c1O
inactive: [4] 14.6% | [7] 32.2% | [8] 84.3% | [9] 13.5% | [10] 62.2% | [13] 11.1% | [15] 19.7% | [16] 19.4% | [17] 32.9% | [18] 43.4%
active: [1] -21.8% | [2] -2.01% | [3] 4.99% | [5] -19.5% | [6] -6.11% | [12] -10.1% | [14] 9.56% | [19] -11.7%

O=C1C2CC=CCC2C(=O)N1SC(Cl)(Cl)Cl (configuration not stated)
inactive: [1] 122% | [2] 97.4% | [4] 115% | [5] 72.3% | [6] 72.8% | [7] 139% | [8] 46.2% | [9] 21.6% | [10] 36.3% | [11] 41.5% | [12] 33.1% | [13] 102% | [14] 111% | [15] 99.9% | [16] 31.7% | [17] 76.8% | [18] 160%
active: [3] 4.07%

CC1=C2[C@@H](CC1)[C@]1(C)O[C@@](C(C)C)(C[C@H]1O)[C@H]2OC(=O)C1CC1c1ccccc1 (some centres not stated)
inactive: [1] 87.7% | [2] 91.7% | [3] 74.7% | [4] 104% | [5] 84.2% | [6] 79.5% | [7] 72.7% | [8] 80.5% | [9] 74.9% | [10] 63.4% | [11] 92.4% | [12] 58.2% | [13] 71.8% | [14] 97.5% | [15] 91.8% | [19] 90.6% | [16] 96.2% | [17] 100% | [18] 95.5%

CC(C)=CCC/C(C)=C/C=N\N=C(/N)N[N+](=O)[O-]
inactive: [1] 92.9% | [2] 100% | [3] 69.7% | [4] 87.4% | [5] 109% | [6] 84.9% | [7] 83.9% | [8] 113% | [9] 93.3% | [10] 90.9% | [12] 93.6% | [13] 104% | [14] 103% | [15] 93.4% | [19] 98.9% | [16] 99.5% | [17] 101% | [18] 99.8%
